G9a block: G9a (human) methyltransferase inhibition. G9a H3K9 monomethylation, AlphaScreen, 2 h. 8.8% of 350,000 active. Q96KQ7. Potency, µM (series often up to 102 µM), usual class: inhibitors; also: nearly all actives have a fitted effect of over 75% in size
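Step 1: enzyme (final 20 nM) with compound, 15 min RT. Step 2: substrate peptide 500 nM and SAM 20 uM, 2 h RT. Step 3: anti-H3K9me1 antibody and AlphaScreen beads, 10 min, then plate read.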
BAZ2B block: blocks human BAZ2B; Q9UIF8; AlphaScreen BAZ2B-H3K14Ac peptide displacement; Potency, µM (series often up to 114 µM), most hits filed as inhibitors; 4.4% of 360,000 active; AID 504333; also: nearly all actives have a fitted effect of over 60% in size
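Compounds, titrated to a top concentration of 110 uM, were incubated 30 min at room temperature with preformed BAZ2B/acetyl-K14 H3 peptide complex (50 nM each). Proximity signal was measured by AlphaScreen after 20 min with beads.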
Sfp inh: blocks B. subtilis Sfp PPTase activity; Biochemical Sfp PPTase activity, qHTS; Q9F4F7; 3.5% of 310,000 active; AID 1490; Potency, µM, actives largely listed as inhibitors;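 also: the enzyme is Sfp with the accession as filed and its product quenches rhodamine fluorescence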
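Fluorescence-quenching assay with 15 nM Sfp, 5 uM rhodamine-CoA and 12.5 uM BHQ-2-labelled ybbR peptide in pH 7.6 Hepes/MgCl2 buffer. Enzyme was pre-incubated with compound for 15 min at room temperature. Rate was taken from the 30-min fluorescence change (525/598 nm).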
L3MBTL1 block: inhibitors of human L3MBTL1 | Q9Y468 | AlphaScreen L3MBTL1–H3K9me1 peptide binding | Potency, µM (top dose mostly 57.1 µM), most hits filed as inhibitors | 0.66% of 230,000 active; also: nearly all actives have a fitted effect of over 60% in size
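AlphaScreen assay: L3MBTL1 (50 nM final) was preincubated 30 min at room temperature with biotinylated H3(1-15)K9me1 peptide (75 nM final), then 30 min with library compounds; streptavidin donor and nickel chelate acceptor beads (10 ug/mL final) added, 30 min dark.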
HP1b binding inh: inhibitors of HP1-beta chromodomain binding to methylated histone tails; P83916; AlphaScreen HP1-beta / biotin-H3K9me3 peptide binding; Potency, µM (titrated, usually from 114 µM), hits mostly inhibitors; 0.56% of 390,000 active; also: nearly all actives have a fitted effect of over 70% in size
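HP1-beta protein (50 nM final) preincubated 30 min at room temperature with biotinylated H3(1-18)K9me3 peptide (50 nM) in PBS pH 7.4, 0.01% Tween-20, then compound added for 30 min. AlphaScreen streptavidin donor/nickel chelate acceptor beads (10 ug/mL final), 30 min dark, luminescence read.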
JMJD2A Tudor: inhibitors of human JMJD2A Tudor domain | AlphaScreen JMJD2A-Tudor / H3K4me3 peptide binding | 4.4% of 390,000 active | AID 504339 | Potency, µM (top dose mostly 114 µM), hits mostly inhibitors; also: nearly all actives have a fitted effect of over 50% in size
Hits are given with their value; i = inactive; ? = inconclusive; nt = not tested or not shown; ! = repeats disagree; [ ] = dose if it differs, or a comment. Sampled rows, rich in hits. Any-hit rate of the full collection: about 12%. Calls follow the shape of the dose curve; as a rule, active = well fitted curve in the direction sought with a large enough effect; inconclusive = small, poorly fitted or top-dose-only effect, or another doubt; inactive = no such curve, though single readings can be large; an effect the other way counts as inactive or inconclusive.

SMILES	G9a block	BAZ2B block	Sfp inh	L3MBTL1 block	HP1b binding inh	JMJD2A Tudor
CCOC(=O)N1CCN(c2cc(NCCO)c([N+](=O)[O-])c3nonc23)CC1	i	i	i	i	i	i
Cc1cc(C)c2cc(CN(CCO)Cc3nnnn3Cc3ccccc3)c(=O)[nH]c2c1	40µM	i	i	i	i	i
CC1CN(C(=S)NC(=O)c2ccc(Cl)cc2)CC(C)O1 (stereo unspecified)	44.7µM	i	i	nt	i	i
O=C(Nc1ccc(-c2nc3ccccc3[nH]2)cc1)c1ccco1	?	i	i	i	i	i
COCc1cc(C)nc(OCC(=O)N/N=C/c2ccc(-c3cccc([N+](=O)[O-])c3)o2)c1C#N	50µM	i	i	i	nt	nt
O=C(O)c1ccc(/C=N/N2CCN(Cc3ccc(Cl)cc3)CC2)cc1	nt	i	i	i	i	i
COC(=O)c1cc2c(ccn2-c2ccc(F)cc2)n1C(C)C	i[0.0925 µM]	?	i	i	?	?
Cc1cc(/C=N/n2c(COc3ccccc3C)nc3ccccc3c2=O)c(O)c([N+](=O)[O-])c1	?	?	i	?	?	25µM
C=CCN(C(=O)c1ccc2c(c1)nnn2C)c1ccccc1	i	i	i	nt	i	i
COc1ccc(CCN2C(=O)NC(NC(=O)c3ccccc3OC)(C(F)(F)F)C2=O)cc1OC (stereo unspecified)	i	i	nt	nt	i	i
O=S(=O)(c1cccc2nsnc12)N1CCN(C/C=C\c2ccccc2)CC1	50µM	?	i	nt	i	?
COC(=O)C1=C(C)C(c2ccc(OC)cc2)NC(=S)N1 (stereo unspecified)	i[12.7 µM]	i	i	i	i	i
COc1ccccc1NCC(=O)N/N=C/C=C/c1ccccc1	28µM	?	i	i	i	?
CCn1nc(C)c(CNC(=O)CCc2nnc(-c3ccc(C(C)=O)s3)o2)c1C	i	i	i	i	i	i
COCCN1CCN(C(=O)c2cc(COc3ccc(Cl)cc3OC)on2)CC1	i	i	i	nt	i	i
O=C(/C=C/c1ccccc1Cl)Nc1ccccc1	nt	i	i	i	i	i
Cc1ccc2c(c1)NC(=O)C(CC(=O)NCCCN1CCN(c3cc(Cl)ccc3C)CC1)O2 (stereo unspecified)	44.7µM	i	?	i	i	i
O=C(COC(=O)c1ccccc1)Nc1ncc([N+](=O)[O-])s1	nt	nt	nt	3.5µM	?	20µM
Cc1oc(-c2ccccc2Cl)nc1CN1CCCC1c1ccc(F)cc1 (stereo unspecified)	nt	i	i	i	i	i
O=c1ccc(-c2ccccc2)nn1Cc1c(F)cccc1Cl	i	i	nt	nt	i	i
Cc1ccc(NC(=O)CCC(=O)NNC(=S)Nc2ccccc2)c(C)c1	nt	i	i	i	i	i
COc1ccc2c(c1)c1c(c(=O)n(CCc3ccccc3)c(=O)n1Cc1cccc(Cl)c1)n2C	i	i	nt	nt	i	i
CSc1ccccc1NC(=O)Nc1cccc2ccccc12	79µM	i	i	nt	i	i
O=C(NC1CCN(Cc2ccccc2)CC1)c1cccc(S(=O)(=O)Nc2ccc(F)cc2)c1	i[12.7 µM]	i	nt	i	i	i
CCOC(=O)c1nnn(-c2nc(N3CCCC3)nc(N3CCCC3)n2)c1-c1ccccc1	i	i	i	i	i	79µM
SMILES	G9a block	BAZ2B block	Sfp inh	L3MBTL1 block	HP1b binding inh	JMJD2A Tudor
CC(C)=CCC/C(C)=C/C=C/C(C)=C/C=C/C(C)=C/C=C/C=C(C)/C=C/C=C(C)/C=C/C=C(\C)CCC=C(C)C	20µM	nt	?	nt	nt	nt
O=C(CC1C(=O)NCCN1Cc1ccccc1)NCCCOc1cccnc1 (stereo unspecified)	50µM	i	i	nt	i	i
COC(=O)c1cc(COc2ccc3oc(C)c(C(=O)OC(C)C)c3c2)c(C)o1	i	i	?	nt	i	i
Cc1cc2c(cc(C(=O)OC(C(=O)NCc3ccco3)C(C)C)n2C)o1 (stereo unspecified)	40µM	?	?	i	i	?
COc1ccc(CN2CCNC(=O)C2CC(=O)NCCCn2cccn2)cc1C (stereo unspecified)	i[0.501 µM]	i	i	nt	i	i
Cc1cc(C)c2[nH]c(C(=O)Nc3ccc4c(c3)OCO4)cc2c1	17.8µM	50.1µM	i	?	i	56.2µM
CCOc1ccc2nc(NC(=O)Nc3cccs3)sc2c1	45µM	i	i	i	i	?
O=C1C2=C(C(c3ccccc3)=NCCN2)C(c2cccc([N+](=O)[O-])c2)N1c1ccccc1 (stereo unspecified)	i	i	i	i	i	44.7µM
CC(C)CCn1c(COc2ccccc2)n[nH]c1=S	1.8µM	i	i	i	i	i
O=C(CN1C(=O)C(=O)N(CCC2=CCCCC2)C1=O)Nc1ccc(F)cc1F	nt	nt	nt	i	i	i
O=c1c(-c2ccccc2)c1-c1ccccc1	i	i	i	nt	nt	nt
CN1c2ccccc2-c2nc(SCC(=O)Nc3ccccc3C(F)(F)F)ncc2S1(=O)=O	i	i	nt	nt	i	i
COc1ccc(C2(C)NC(=O)N(CC(=O)Nc3ccc4[nH]c(=O)[nH]c4c3)C2=O)cc1 (stereo unspecified)	i	i	nt	i	i	i
CC(=O)N1CCN(CC(=O)Nc2sccc2C#N)CC1	i	i	i	nt	i	56µM
Cc1ccc(NC(=O)COC(=O)c2sccc2C)cc1S(=O)(=O)N1CCOCC1	50.1µM	i	i	i	i	i
Fc1cccc(NC(=S)N2CCc3ccccc32)c1	?	i	i	nt	i	i
O=C(/C=C/c1ccc(-c2ccccc2[N+](=O)[O-])o1)c1ccccc1	32µM	11µM	?	?	?	?
CCOc1ccccc1Nc1nc2ccccc2c2nncn12	i	i	nt	nt	i	i
COc1ccc2c(c1)[n+](=O)c(C(C)=O)c(C)n2[O-]	28µM	i	i	nt	?	i[11.4 µM]
CN1/C(=C\C(=O)CSc2nnc(NCc3ccccc3)s2)C(C)(C)c2ccccc21	3.16µM	?	i	i	i	?
O=C(NCC(=O)N1CCCC(C(F)(F)F)C1)c1ccco1 (stereo unspecified)	i[12.7 µM]	i	nt	i	i	i
CNC(=O)c1ccc2nc(-c3cccc(C)c3)c(-c3cccc(C)c3)nc2c1	nt	nt	nt	nt	i	i
Cc1cccc(NC(=O)CN2C(=O)S/C(=C\c3ccc(O)c([N+](=O)[O-])c3)C2=O)c1	35µM	?	i	nt	i	50µM
CCN1CCc2c(sc(NC(=O)c3ccc(S(=O)(=O)N4CCCC(C)C4)cc3)c2C(=O)OC)C1 (stereo unspecified)	i	i	nt	nt	i	i
CCN(CC)CCCN1C(=O)c2oc3ccccc3c(=O)c2C1c1cccs1 (stereo unspecified)	50µM	i	i	nt	nt	nt
C=CC[C@@H]1C=C[C@@H](O/N=C2/C[C@@H](O)[C@@H](O)[C@@H]3[C@@H]4C(=O)N(CC)C(=O)[C@H]4CC[C@@H]23)[C@@H](CO)O1	nt	nt	i	nt	nt	nt
COc1ccc(NC(C)C(=O)Nc2cc(C(F)(F)F)ccc2N2CCOCC2)c(OC)c1 (stereo unspecified)	?	32µM	i	?	?	45µM
Cc1ccc(S(=O)(=O)N[C@H](C(=O)OCC(=O)N2N=C(c3ccc(Cl)cc3)CC2c2ccco2)C(C)C)cc1 (stereo partly specified)	i	i	79µM	i	i	i
CC1=NS(=O)(=O)NC(C)(C)C1	nt	nt	nt	nt	i	i
O=C(NCc1cccnc1)c1ccc2c(=O)n(CCCN3CCCC3=O)c(=S)[nH]c2c1	39.8µM	?	i	i	i	?

Compound activity: PubChem, National Center for Advancing Translational Sciences (NCATS)
